From PubChem BioAssay (NCATS)
Results filed as inconclusive are left out. Where a call stands in place of a potency, no number is given. Active and inactive are the calls of the source. Calls follow the shape of the dose curve; as a rule, active = well fitted curve in the direction sought with a large enough effect; inconclusive = small, poorly fitted or top-dose-only effect, or another doubt; inactive = no such curve, though single readings can be large; an effect the other way counts as inactive or inconclusive.

Test: Viability qHTS for inhibitors of the SERCaMP assay screened against the NCATS CANVASS Library (AID 1347400); also: nearly all actives have a fitted effect of over 70% in size
Conditions: SH-SY5Y SERCaMP cells viability, CellTiter-Glo, 48 h; series mostly up to 92.2 µM
Procedure, shortened: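 SH-SY5Y SERCaMP MJH297 cells, 1000/well; 4 h settle, 37C/5% CO2; pin-transferred cpds; 48 h; CellTiter-Glo lum. Pos ctrl bortezomib 0.0001 - 4.6 uM.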
Potency is read from the fitted curve at half-maximal effect.

Compound	Potency
COc1cc2c(c(O)c1O)C(=O)c1c(coc1C)C2=O	15.2 µM (active)
CO[C@H]1[C@@H](OC(=O)/C(C)=C\[C@@H]2O[C@@H]2[C@H]2O[C@H]2C)[C@H](O)[C@H](OCC23C[C@@H]4[C@H](C)CC[C@H]4C4(C=O)CC2C=C(C(C)C)C34C(=O)O)O[C@@H]1C (some centres undefined)	inactive
C/C=C/C1C=CC2CC(C)CC(C)C2C1C(=O)CC(=O)NC(CO)C/C=C/CCCCC (centres undefined)	inactive

Test: Redox Reaction Profiling qHTS: Assay Interference Panel against the NCATS CANVASS Library (AID 1347401)
Conditions: resazurin-DTT redox cycling, fluorescence, 15 min; series mostly up to 57.1 µM
Procedure, shortened: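 Cell-free redox surrogate: 5 uM resazurin + 200 uM DTT, 50 mM HEPES pH 7.3/50 mM NaCl; cpds pinned, 11-pt qHTS; Ex525/Em598 read t0 and t=15 min, dark.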

Compound	Potency
Cc1occ2c1C(=O)c1c(cc(O)c(O)c1O)C2=O	inactive
CCC(=O)CCCCC[C@@H]1NC(=O)[C@H]2CCCCN2C(=O)[C@H](C(C)C)NC(=O)[C@H](Cc2cn(OC)c3ccccc23)NC1=O	inactive
C/C(=C\[C@H](C)C(=O)CCCC1CC(=O)NC(=O)C1)[C@@H]1OC(=O)/C=C/CC/C=C/[C@H](O)[C@@H](O)[C@@H]1C	24.1 µM (active)
C=CC(CCCCC)C1C(=O)NC(=O)C1C(=O)C1C(/C=C/C)C=CC2CC(C(=O)O)CC(C)C21 (centres undefined)	inactive
O=c1cc(-c2ccc(O)c(O)c2)oc2cc(O[C@@H]3O[C@H](CO)[C@@H](O)[C@H](O)[C@H]3O)cc(O)c12	inactive
COc1ccc2[nH]c3c(c2c1)CCN1C[C@H]2C[C@@H](OC(=O)c4cc(OC)c(OC)c(OC)c4)[C@H](OC)[C@@H](OC)[C@H]2C[C@H]31	inactive
O[C@H]1c2ccccc2-c2c3c(cc4c2[C@@H]1NCC4)OCO3	19.2 µM (active)
CC(C)=CC[C@H]1C[C@@]2(CC=C(C)C)C(=O)[C@](CC=C(C)C)(C(=O)C(C(=O)c3ccccc3)=C2O)C1(C)C	inactive
C[C@]12CC[C@]3(C1)[C@H](CC2=O)C[C@@H](OC(=O)c1ccccc1)[C@H]1[C@](C)(C(=O)O)CCC[C@@]13C	inactive
CC(=O)O[C@H]1c2ccccc2-c2c3c(cc4c2[C@@H]1N(C(C)=O)CC4)OCO3	inactive
C=C[C@](Cl)(CBr)CCC=C(C)C	inactive
COc1cc2c(cc1OC)[C@@H](c1ccc3c(c1)OCO3)C(C)C(C)C2=O (some centres undefined)	inactive
C[C@H]1C=C[C@H]2CCCC[C@@H]2[C@H]1C(=O)[C@H]1CC2=C(C(=O)O)CCN2C1=O	inactive
CC(C)=CCC[C@]12c3cc4c(cc3CC[C@@]1(C)[C@H](C)CC[C@@H]2O)[nH]c1ccccc14	inactive
COc1cc(O)c(C(=O)[C@@H]2[C@H](CC=C(C)C)C(C)=CC[C@H]2c2ccccc2)c(O)c1	inactive
C=C(C)CC[C@H](Cc1c(O)cc(O)c2c1O[C@H](c1ccc(O)cc1)CC2=O)C(=C)C	inactive
C=CC(CCCCC)C1C(=O)NC(=O)C1C(=O)C1C2C(C)CC(C(=O)O)CC2CC1(O)C(=O)/C=C/C (centres undefined)	inactive
C[C@]12CCC[C@](C)(C(=O)O)[C@@H]1CC[C@@]1(C)c3cocc3CC[C@H]21	inactive
CO[C@H]1[C@@H](OC(=O)/C(C)=C\[C@@H]2O[C@@H]2[C@H]2O[C@H]2C)[C@H](O)[C@H](OCC23C[C@@H]4[C@H](C)CC[C@H]4C4(C=O)CC2C=C(C(C)C)C34C(=O)O)O[C@@H]1C (some centres undefined)	inactive
C/C=C/C1C=CC2CC(C)CC(C)C2C1C(=O)CC(=O)NC(CO)C/C=C/CCCCC (centres undefined)	inactive
CC[C@H]1[C@H](C)[C@H](c2cc(OC)c(OC)cc2OC)[C@@H](C)[C@H](c2cc(OC)c(OC)cc2OC)[C@@]12C=C(OC)C(=O)C=C2OC	inactive
